Source: PubChem BioAssay
MEKK2 mut-MEK5: signal of MEK5 binding to mutant human MEKK2 PB1 domain | percent response, % at 10 µM | bead flow cytometry, Alexa488-MEK5 binding to MEKK2 mutant | actives 0.35% (n = 290,000); in the data active means percent response above about 24%, passing the limit was not always enough
MEKK3 PB1 HTS: modulators (inhibitors or enhancers) of MEK5 binding to human MEKK3 PB1 domain; Q99759; bead-based flow cytometry, Alexa488-MEK5 binding to MEKK3; actives lie on both sides; 0 = blocked by unlabeled MEK5, 100 = vehicle; binding response (% of control), % at 10 µM; actives 1.4% (n = 290,000);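 active means binding response more than 3 SD above or below the average of its plate-row segment, actives on both sides; inconclusive means wells at one plate position flagged as instrument error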;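 further: Alexa488 bead fluorescence after subtracting the streptavidin-only scavenger bead signal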
Target sequence (Q99759 whole entry, looked up, the tested form may be a part): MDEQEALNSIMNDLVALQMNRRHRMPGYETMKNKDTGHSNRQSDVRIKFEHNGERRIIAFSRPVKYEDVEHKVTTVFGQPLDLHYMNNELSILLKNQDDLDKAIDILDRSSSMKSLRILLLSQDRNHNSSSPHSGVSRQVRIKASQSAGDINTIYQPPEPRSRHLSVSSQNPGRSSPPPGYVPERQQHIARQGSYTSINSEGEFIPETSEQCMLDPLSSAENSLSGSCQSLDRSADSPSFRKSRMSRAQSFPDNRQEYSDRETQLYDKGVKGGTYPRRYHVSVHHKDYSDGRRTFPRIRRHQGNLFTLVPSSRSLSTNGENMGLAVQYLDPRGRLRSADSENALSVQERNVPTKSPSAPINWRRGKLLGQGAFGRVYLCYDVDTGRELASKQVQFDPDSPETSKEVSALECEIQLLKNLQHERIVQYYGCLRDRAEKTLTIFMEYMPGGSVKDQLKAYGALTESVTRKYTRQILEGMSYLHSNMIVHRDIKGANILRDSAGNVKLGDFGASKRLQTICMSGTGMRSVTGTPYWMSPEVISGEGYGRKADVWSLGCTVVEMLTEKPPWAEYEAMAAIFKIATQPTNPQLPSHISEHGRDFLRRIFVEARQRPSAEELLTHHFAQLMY
MEKK2wt PB1 HTS: raises or lowers MEK5 binding to wildtype human MEKK2 PB1 domain; Q9Y2U5; bead flow cytometry, Alexa488-MEK5 binding to MEKK2 WT; actives lie on both sides; binding response (% of control), % at 10 µM; actives 1.1% (n = 290,000); AID 1531; in the data active means binding response below about 67% or above about 130%; inconclusive means no clear call, values can overlap the other calls; inactive means in between
UBC13 inh: human UBC13 polyubiquitination inhibition; P61088; actives 0.47% (n = 330,000); UBC13 polyubiquitin chain formation, TR-FRET; inhibition, % at 20 µM; in the data active means inhibition above about 45%, passing the limit was not always enough; inconclusive means no clear call, values can overlap the other calls
PREPL inhibitor: inhibitors of human prolyl oligopeptidase-like enzyme PREPL; recombinant PREPL, fluorescence polarization activity-based probe; inhibition, % at 5.96 µM; actives 0.68% (n = 320,000); in the data active means inhibition above about 43%
ATG4B inhibitor: ATG4B (human) cysteine protease inhibition | Q9Y4P1 | ATG4B cleavage of LC3-PLA2, NBD-HPC fluorescence, 1 h | inhibition, % at 8.33 µM | actives 0.51% (n = 340,000); in the data active means inhibition above about 40%
Casp3 counter: counter-screen for UBC13 inhibitors: human caspase-3 inhibition | inhibition, % at 20 µM | shares compounds with UBC13 inh | actives 4% (n = 1,400) | Recombinant caspase-3, Caspase-Glo 3/7 luminescence, 60 min;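 active means mean inhibition across replicates above about 26%, limit read from the data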
UBC13 confirm: human UBC13 polyubiquitin inhibition, confirmed. shares compounds with UBC13 inh. UBC13 polyubiquitination, TR-FRET, biochemical. inhibition, % at 10 µM. actives 68% (n = 1,400). AID 488859; in the data active means inhibition above about 45%; inconclusive means no clear call, values can overlap the other calls
Large screens that a line does not name were inactive (follow-up assays come after a bar, where shown). Rows were chosen to be rich in hits. Some 3.1% of all compounds tested hit in one or more screens of this group.

O=C(NCC1CCN(Cc2cccc(Cl)c2)CC1)C1CCCN(c2ncnc3c2nc2n3CCCCC2)C1 (stereo not given)	UBC13 inh 93 | Casp3 counter inactive | UBC13 confirm 107
Cc1ccc(NC(=O)CS(=O)CC(=O)NCCCc2ccccc2)cc1Cl (stereo not given)	UBC13 inh 64.9 | Casp3 counter inactive | UBC13 confirm 73.3
CN1CCCC(CC2c3ccccc3Sc3ccccc32)C1 (stereo not given)	UBC13 inh 46.3 (no result: MEKK2 mut-MEK5, MEKK3 PB1 HTS, MEKK2wt PB1 HTS) | Casp3 counter inactive | UBC13 confirm inactive
Cc1cc(-c2nnc(SCC(=O)Nc3nc(-c4ccc(Cl)cc4)cs3)o2)no1	UBC13 inh 49 | Casp3 counter inactive | UBC13 confirm inactive
COC(=O)c1ccc(CNC(=O)COC(=O)c2cc(Cl)ccc2O)cc1	UBC13 inh 52 (no result: MEKK2 mut-MEK5, MEKK3 PB1 HTS, MEKK2wt PB1 HTS) | Casp3 counter inactive | UBC13 confirm inactive
CCCCOc1ccc(CNn2c(C)nc3ccccc3c2=O)cc1	UBC13 inh 74.7 | Casp3 counter inactive | UBC13 confirm 82.5
COc1ccc(C2CC(=O)c3cnc(N4CCc5ccccc54)nc3C2)cc1OC (stereo not given)	UBC13 inh 59.5 (no result: ATG4B inhibitor) | Casp3 counter inactive | UBC13 confirm inconclusive
Cc1cc(Cl)ccc1N(CC(=O)N=Nc1c(O)[nH]c2ccccc12)S(C)(=O)=O	none
NCCCNCCCCNCCCN	UBC13 inh 93 (no result: MEKK2 mut-MEK5, MEKK3 PB1 HTS, MEKK2wt PB1 HTS) | Casp3 counter inactive | UBC13 confirm 73
C#CCOCCOCCOCCNc1nc(N2CCN(C(=O)[C@H](CCCCN)n3cc(CN)nn3)CC2)nc(N2CCN(C(=O)[C@H](CCCCN)n3cc([C@@H](N)[C@H](C)CC)nn3)CC2)n1	UBC13 inh 109.1 (no result: MEKK2 mut-MEK5, MEKK3 PB1 HTS, MEKK2wt PB1 HTS) | Casp3 counter inactive | UBC13 confirm 108.5
O=S(=O)(NC1C2CC3CC(C2)CC1C3)c1ccccc1 (stereo not given)	none (no result: MEKK2 mut-MEK5, MEKK3 PB1 HTS, MEKK2wt PB1 HTS)
O=c1ccccn1Cc1ccccc1F	none
c1ccc2c(-c3ccc(OCCN4CCCCC4)cc3)c(-c3ccsc3)sc2c1	UBC13 inh 58 (no result: MEKK2 mut-MEK5, MEKK3 PB1 HTS, MEKK2wt PB1 HTS) | Casp3 counter inactive | UBC13 confirm 56
CCOC(=O)c1cc(C(C)=O)c(=O)[nH]c1C	none
Cc1ccc(S(=O)(=O)N[C@@H](Cc2ccccc2)C(=O)N2CCC[C@@H]2C(=O)O)cc1	none
Oc1ccc(C[C@@H]2CNCCN2CCCCC2CCCCC2)cc1	UBC13 inh 59.4 (no result: MEKK2 mut-MEK5, MEKK3 PB1 HTS, MEKK2wt PB1 HTS) | Casp3 counter inactive | UBC13 confirm 47.8
Fc1ccc(Nc2nc(NCc3ccco3)c3ccccc3n2)cc1	UBC13 inh 54 | Casp3 counter inactive | UBC13 confirm 74
O=C(CCCn1c(=S)[nH]c2ccc(Br)cc2c1=O)N1CCN(c2ccccn2)CC1	UBC13 inh 45 | Casp3 counter inactive | UBC13 confirm inactive
NC(=O)C1CCN(C(=O)C2CC(=O)N(c3ccc(F)cc3)C2)CC1 (stereo not given)	none
Nc1nc(Cl)nc2ccc(Br)cc12	UBC13 inh 49 | Casp3 counter inactive | UBC13 confirm inconclusive
